The compounds below were run against Concanavalin-A (Canavalia ensiformis) (UniProt P02866) (assay: compounds binding concanavalin A lectin – biochemical, small-molecule microarray, Alexa647 label, 635 nm, artefact control for SMM control protein annotation, primary screen (AID 1127;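 further: z combines 667 nm emission intensity with signal-to-noise across three replicate slides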)). Settings: ConA-A647 binding fluorescence, higher = more signal.
Sequence of Concanavalin-A (Canavalia ensiformis) (P02866 whole entry, looked up): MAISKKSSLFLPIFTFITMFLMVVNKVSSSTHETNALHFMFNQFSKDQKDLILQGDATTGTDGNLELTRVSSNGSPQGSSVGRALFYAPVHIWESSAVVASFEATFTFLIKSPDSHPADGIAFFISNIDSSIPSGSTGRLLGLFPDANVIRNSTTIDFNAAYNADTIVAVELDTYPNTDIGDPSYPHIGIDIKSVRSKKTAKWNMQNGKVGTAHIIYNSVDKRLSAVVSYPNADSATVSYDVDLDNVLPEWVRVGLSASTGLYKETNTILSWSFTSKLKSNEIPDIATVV

SMILES	composite z-score
CC1CC/C=C\[C@H]2OC34C=CCN(C(C)(C)C)C(=O)[C@H]3N(CCCCCCO)C(=O)[C@@H]4C2C(=O)O1 (stereo not given in full)	-0.239
C[C@@]1([C@@H](NC(=O)c2ccccc2)c2ccc(-c3ccccc3)cc2)C[C@H]1C1CCCCC1	-0.867
COCCCNC(=O)[C@@]1(Cc2ccccc2N=[N+]=[N-])N=C(c2ccc(OCCCO)cc2)O[C@H]1c1ccccc1N=[N+]=[N-]	1.1
CCN(CC)c1ccc(N2CC=CC34O[C@@H]5/C=C\CCCOC(=O)C5[C@H]3C(=O)N(CCO)[C@@H]4C2=O)cc1 (stereo not given in full)	-0.362
CC(C)(C)OC(=O)CC[C@]12N=C(c3ccc(OCCCO)cc3)O[C@H]1c1ccccc1N(CCS(=O)(=O)c1ccccc1)C2=O	1.14
CN1C(=O)C2C=CC(C(O)c3cccs3)N(Nc3ccccc3)C2C1=O (stereo not given)	0.442
O=C1O[C@H](c2ccccc2)[C@H](c2ccccc2)N2[C@H]1[C@@H](C(=O)O)[C@]1(C(=O)Nc3ccc(C#CC4=CCCCC4)cc31)[C@H]2c1ccccc1OCCO	1.19
COc1cc(OC)c(C(O)C2C=CC3C(=O)NC(=O)C3N2Nc2ccc(Cl)cc2Cl)cc1Br (stereo not given)	0.468
C=CC[C@]1(C(=O)NCCCOC)N=C(c2ccc(OCCCO)cc2)O[C@H]1c1ccccc1N=[N+]=[N-]	0.982
Cc1ccc(S[C@]2(C(=O)NCCN3CCOCC3)CC(=O)N(Cc3ccccc3Cl)[C@@H]2c2ccc(CO)cc2)cc1	-0.199
Cc1ccc(S[C@]2(C(=O)NCC(C)C)CC(=O)N(Cc3cc(C(F)(F)F)cc(C(F)(F)F)c3)[C@@H]2c2ccc(CO)cc2I)cc1	-1.39
CC(C)[C@@H](CO)NC(=O)[C@H]1[C@@H](c2ccccc2)N(c2ccccc2)O[C@@H]1C	-0.271
C=CCOC(=O)[C@@H]1[C@H]2C(=O)O[C@H](c3ccccc3)[C@H](c3ccccc3)N2[C@H](c2ccc(OCCOC(=O)[C@@H]3C[C@@H]4C(=O)N[C@@H](CCCCN(C)C)C(=O)N4[C@@H]3c3ccc(O)cc3)cc2)[C@@]12C(=O)Nc1ccc(I)cc12	1.16
COCCOC(=O)N1C(=O)[C@@]2(c3cc(C#CC4=CCCCC4)ccc31)[C@H](C(=O)Nc1nc3ccccc3s1)[C@H]1C(=O)O[C@H](c3ccccc3)[C@H](c3ccccc3)N1[C@@H]2c1ccccc1OCCO	1.14
CC(C)N1C(=O)[C@@]2(Cc3ccccc31)c1ccccc1C(=O)N(C1CCCCC1)[C@H]2c1ccc(CO)cc1	0.842
O=C1O[C@H](c2ccccc2)[C@H](c2ccccc2)N2[C@H]1[C@@H](C(=O)O)[C@]1(C(=O)Nc3ccc(C#CCCO)cc31)[C@H]2c1ccc(O)cc1	-0.161
C=CC[C@@]1(C(=O)NCc2ccccc2)N=C(c2ccc(OCCCO)cc2)O[C@@H]1c1ccccc1N=[N+]=[N-]	0.906
COc1ccc(CCN2C(=O)[C@@]3(c4ccc([N+](=O)[O-])cc4)CC(=O)N(C4CCCCC4)[C@@H]3c3ccc(CO)cc32)cc1	0.587

SMILES	composite z-score
C=CCOC(=O)[C@@H]1[C@H]2C(=O)O[C@H](c3ccccc3)[C@H](c3ccccc3)N2[C@H](c2ccc(OCCOC(=O)[C@@H]3C[C@@H]4C(=O)N[C@@H](CCCC[N+](C)(C)C)C(=O)N4[C@@H]3c3cccc(OCCO)c3)cc2)[C@@]12C(=O)Nc1ccc(I)cc12	1.19
O=C1[C@H]2C=C(Br)[C@H](C[C@@H]2OCCCCO)[C@@]12CO2	-0.0118
O=C(NCc1ccccc1)[C@@]1(Cc2ccccc2)N=C(c2ccc(OCCCO)cc2)O[C@H]1c1ccccc1	1.15
CCc1oc(CC[C@@H](CO)NC(=O)NCCn2cc(C3(O)CCCCC3)nn2)c(C(=O)OC)c1C(=O)OC	1.11
C=C(/C(=C/C[C@@H](OC(C)=O)c1ccc(OCCO)cc1)c1cnc2ccccc2c1)C(C)C	0.806
COC(=O)[C@@]1(Cc2ccc(F)cc2)[C@H]2c3cc(C(=O)N(C)C)n(Cc4ccc(S(C)(=O)=O)cc4)c3C[C@H]2CN1C(=O)c1ccccc1	0.518
O=C(NCc1ccc(F)cc1)[C@H]1C[C@H]2C(=O)N[C@@H](Cc3ccccc3)C(=O)N2[C@H]1c1ccc(O)cc1	0.368
C=CC[C@@]1(C(=O)N(C)C)N=C(c2ccc(OCCCO)cc2)O[C@@H]1c1ccccc1N=[N+]=[N-]	1.18
C=C(COC)/C(=C/C[C@@H](OC(C)=O)c1ccc(OCCO)cc1)c1cc(C(=O)OC)ccc1OC	0.699
Cc1ccc(C(C)CC(O)C2C=CC3C(=O)N(C)C(=O)C3N2NC(=O)OC(C)(C)C)o1 (stereo not given)	1.05
CC(C)C[C@@H]1NC(=O)[C@H]2C[C@@H](C(=O)NCCCCCCN(C)C)[C@@H](c3ccc(O)cc3)N2C1=O	1.17
CN(C)CCCCCCNC(=O)[C@@H]1C[C@@H]2C(=O)N[C@@H](CCCCN)C(=O)N2[C@@H]1c1cccc(OCCO)c1	1.24
[N-]=[N+]=NCc1ccccc1[C@H]1OC(c2ccc(OCCCO)cc2)=N[C@@]1(Cc1ccccc1)C(=O)NCc1ccccc1	0.824
CCOC(=O)C[C@H]1[C@H](OC(=O)c2cc3ccccc3oc2=O)[C@@H](NC(=O)C2CCCCC2)c2cc(OCCCO)ccc2N1C(=O)c1ccccc1	0.282
[N-]=[N+]=NCc1ccccc1C[C@]1(C(=O)NCC(O)CO)N=C(c2ccc(OCCCO)cc2)O[C@H]1c1ccccc1 (stereo not given in full)	-0.916
CO[C@H]1O[C@H](CO)[C@@H](OC(=O)Nc2ccc(Br)cc2)[C@H](OC(=O)c2cc3ccccc3[nH]2)[C@H]1OC(=O)c1cc2ccccc2[nH]1	1.14
CC(CO)N1C(=O)[C@@H]2C3C(=O)OCCC/C=C\[C@H]3OC23C=CCN(c2ccc4ccccc4c2)C(=O)[C@@H]13 (stereo not given in full)	-0.172

From PubChem BioAssay
